BAZ2B block: qHTS Assay for Inhibitors of BAZ2B; Bromodomain adjacent to zinc finger domain protein 2B (Homo sapiens), Q9UIF8; AlphaScreen BAZ2B-H3K14Ac peptide displacement; Potency, µM (highest dose often 114 µM), most hits filed as inhibitors; hit rate 4.4% among 360,000; also: nearly all actives have a fitted effect of over 60% in size
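Multi-concentration screen (max 110 uM) measuring displacement of acetylated histone H3 peptide from BAZ2B by AlphaScreen, using 50 nM protein, 50 nM peptide and 10 ug/mL streptavidin donor plus Ni-chelate acceptor beads.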
HP1b binding inh: HTS for Inhibitors of HP1-beta Chromodomain Interactions with Methylated Histone Tails | AlphaScreen HP1-beta / biotin-H3K9me3 peptide binding | Potency, µM (series often up to 114 µM), most hits filed as inhibitors | hit rate 0.56% among 390,000; also: nearly all actives have a fitted effect of over 70% in size
Target sequence (P83916 whole entry, looked up): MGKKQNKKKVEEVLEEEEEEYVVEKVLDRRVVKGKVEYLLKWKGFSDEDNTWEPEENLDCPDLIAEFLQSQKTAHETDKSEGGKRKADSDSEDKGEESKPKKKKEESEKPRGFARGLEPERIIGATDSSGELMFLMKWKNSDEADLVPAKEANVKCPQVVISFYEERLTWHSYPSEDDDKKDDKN
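AlphaScreen: HP1-beta (50 nM) preformed 30 min with biotin-H3(1-18)K9me3 peptide (50 nM) in PBS pH 7.4, 0.01% Tween-20. Compound added for 30 min at RT, then streptavidin donor/nickel chelate acceptor beads (10 ug/mL) for 30 min.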
JMJD2A Tudor inh: qHTS Assay for Inhibitors of JMJD2A-Tudor Domain; Lysine-specific demethylase 4A (Homo sapiens), O75164; hit rate 4.4% among 390,000; AID 504339, 2011; Potency, µM (doses to about 114 µM), actives largely listed as inhibitors; AlphaScreen JMJD2A-Tudor / H3K4me3 peptide binding; also: nearly all actives have a fitted effect of over 50% in size
L3MBTL1 block: qHTS Assay for the Inhibitors of L3MBTL1. Lethal(3)malignant brain tumor-like protein 1 (Homo sapiens), Q9Y468. AlphaScreen L3MBTL1–H3K9me1 peptide binding. Potency, µM (highest dose often 57.1 µM), actives largely listed as inhibitors. hit rate 0.66% among 230,000; also: nearly all actives have a fitted effect of over 60% in size
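L3MBTL1 50 nM + b-AHA-H3(1-15)K9me1 75 nM, 30 min RT; compound added, 30 min RT; streptavidin donor/Ni-chelate acceptor beads 10 ug/mL each final, 30 min RT dark; AlphaScreen read.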
G9a inh: qHTS Assay for Inhibitors of Histone Lysine Methyltransferase G9a; Potency, µM (highest dose often 102 µM), actives largely listed as inhibitors; hit rate 8.8% among 350,000; G9a H3K9 monomethylation, AlphaScreen, 2 h; Histone-lysine N-methyltransferase EHMT2 (Homo sapiens), Q96KQ7; also: nearly all actives have a fitted effect of over 75% in size
Target sequence (Q96KQ7 913-1193 limits assumed): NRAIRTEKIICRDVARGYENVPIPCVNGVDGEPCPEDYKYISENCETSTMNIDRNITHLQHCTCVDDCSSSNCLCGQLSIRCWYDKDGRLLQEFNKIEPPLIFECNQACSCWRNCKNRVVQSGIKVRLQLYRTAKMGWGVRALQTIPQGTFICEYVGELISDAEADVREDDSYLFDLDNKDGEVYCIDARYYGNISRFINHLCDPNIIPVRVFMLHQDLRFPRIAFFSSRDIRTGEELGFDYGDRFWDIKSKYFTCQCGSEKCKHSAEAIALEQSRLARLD
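Compounds were preincubated with 20 nM G9a for 15 min, after which biotinylated H3K9 peptide (500 nM) and SAM (20 uM) started a 2 h room-temperature reaction. Monomethylated product was quantified by antibody-based AlphaScreen chemiluminescence.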
Hits are given with their value; [ ] = another dose, or the depositor's remark. Compounds with a hit are over-represented: about 11% of the library has one in this group of screens. Calls follow the shape of the dose curve; as a rule, active = well fitted inhibition curve with a large enough effect; inconclusive = small, poorly fitted or top-dose-only effect; inactive = no such curve, though single readings can be large or run the other way.

Cc1ccc2c(c1)N(C(=O)CSc1nncn1C)C(C)(C)c1ssc(=S)c1-2 was read as HP1b binding inh inactive, JMJD2A Tudor inh 79µM, L3MBTL1 block inconclusive and G9a inh 14µM.
`COc1ccccc1C1CCN(c2ccc(CO)cc2[N+](=O)[O-])CC1` gave BAZ2B block inconclusive, HP1b binding inh inconclusive, JMJD2A Tudor inh 56µM, L3MBTL1 block inactive and G9a inh 35µM.
Screening CCN(Cc1ccccc1)Cc1c(O)ccc2c(=O)c(-c3ccccc3OC)c(C(F)(F)F)oc12 returned BAZ2B block inactive, HP1b binding inh inactive, JMJD2A Tudor inh inactive and G9a inh inconclusive.
C#C[C@]1(OC(C)=O)CCC2C3CCC4=CC(=O)CCC4C3CC[C@]21C (some centres undefined) was read as G9a inh inactive[2.33 µM].
For CSc1ccc(/C=N/NC(=O)c2ccc(C)c(C)c2)cc1 the results were BAZ2B block 50.1µM, HP1b binding inh inactive, JMJD2A Tudor inh inconclusive, L3MBTL1 block inactive and G9a inh inactive.
CCCNC(=S)N1CCN(Cc2ccc3c(c2)OCO3)CC1 was read as BAZ2B block inconclusive, HP1b binding inh inconclusive, JMJD2A Tudor inh 28.2µM, L3MBTL1 block inactive and G9a inh 20µM.
COC(=O)CN1C(=S)N(c2ccc(OC)cc2)C(=O)/C1=C/c1ccc(OC)cc1 was read as BAZ2B block inactive, HP1b binding inh inactive, JMJD2A Tudor inh inactive, L3MBTL1 block inactive and G9a inh inactive[12.7 µM].
Screening COCc1ccc(C(=O)N2CCCC(Nc3ccc(C(C)C)cc3)C2)s1 (centres undefined) returned BAZ2B block inactive, HP1b binding inh inconclusive, JMJD2A Tudor inh inconclusive and G9a inh inactive.
`CN(CC(=O)Nc1ccccc1Br)C(=O)c1ccc(COc2ccccc2)cc1` gave BAZ2B block inactive, HP1b binding inh inactive, JMJD2A Tudor inh inactive and G9a inh inactive.
Screening COc1ccc(-n2c(C)cc(-c3csc(N)n3)c2C)cc1 returned BAZ2B block 45µM, HP1b binding inh inconclusive, JMJD2A Tudor inh 45µM, L3MBTL1 block inactive and G9a inh 8.9µM.
Screening COc1ccc(C(=O)NNC2=NS(=O)(=O)c3ccccc32)cc1OC returned BAZ2B block inconclusive, HP1b binding inh inactive, JMJD2A Tudor inh inactive and G9a inh inactive.
CCN(CC)c1ccc(NC(=O)C2=CC=CN3CCS(=O)(=O)N=C23)cc1 was read as BAZ2B block 45µM, HP1b binding inh inactive, JMJD2A Tudor inh inconclusive, L3MBTL1 block inactive and G9a inh inconclusive.
`O=C(CN1CCCCCCC1)N/N=C/c1ccccc1F` gave BAZ2B block 56µM, HP1b binding inh inactive, JMJD2A Tudor inh 71µM, L3MBTL1 block inactive and G9a inh 13µM.
C=CCn1c(SCC(=O)c2ccc(O)c(O)c2)nnc1-c1cccc(OC)c1 was read as BAZ2B block 50.1µM, HP1b binding inh inactive, JMJD2A Tudor inh inconclusive, L3MBTL1 block inconclusive and G9a inh inactive[0.501 µM].
O=C(CCn1c(=O)oc2ccccc21)NCCCN1CCOCC1 was read as BAZ2B block inactive, HP1b binding inh inactive, JMJD2A Tudor inh inactive and G9a inh inactive.
`CCOC(=O)c1c(Cc2ccccc2)c[nH]c1C` gave BAZ2B block inactive, HP1b binding inh inactive, JMJD2A Tudor inh inactive and G9a inh 56µM.
For CSCCC(NS(=O)(=O)/C=C/c1ccccc1)C(=O)NCCc1ccc(S(N)(=O)=O)cc1 (centres undefined) the results were BAZ2B block inactive, HP1b binding inh inactive, JMJD2A Tudor inh inactive, L3MBTL1 block inactive and G9a inh inactive.
For CN(C)c1ccc(-c2nc3ccccn3c2/N=C/c2ccc(Br)cc2)cc1 the results were BAZ2B block 11.2µM, HP1b binding inh inconclusive, JMJD2A Tudor inh 44.7µM, L3MBTL1 block inconclusive and G9a inh 10µM.
`Cc1ccsc1CN(C(=O)c1oc2cc(Br)ccc2c1C)C1CCS(=O)(=O)C1` (centres undefined) gave BAZ2B block inactive, HP1b binding inh inactive, JMJD2A Tudor inh inactive and G9a inh inactive.

Compound activity: PubChem BioAssay, National Center for Advancing Translational Sciences (NCATS)
